Assay results taken from PubChem BioAssay AID1159580 (chemical genetic matrix, 2015).
Where “and” joins values, the source holds several entries; their conditions need not be identical. Identical values can stand only once. Screen size: about 5,500 compounds; about 2,000 (36%) were called active. Inconclusive results (about 18%) are left out. Rule as the data show it: active = normalized growth mostly below about 0.91 (no sharp cut-off); inconclusive = no clear call, values can overlap the other calls; inactive = mostly above about 0.92. The list shows a part of the results.

Experiment: chemical genetic growth profiling, strain panel (AID 1159580);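 also: tested at 20 µM; growth read once vehicle control cultures reached saturation at 30 °C; 1 = growth at the plate median or of vehicle wells; lower values mean less growth of the strain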
Conditions: S. cerevisiae deletion strains, growth OD

Measured: normalized growth

O=C(O)c1cc2ccccc2c(Cc2c(O)c(C(=O)O)cc3ccccc23)c1O
active: locus YHR079C, strain IRE1, stronger effect = lower value 0.844
0.99 (inactive) and 0.866 (active): locus YJL095W, strain BCK1, stronger effect = lower value
inactive: locus YAL021C, strain ccr4, stronger effect = lower value 0.967 | locus YAL026C, strain drs2, stronger effect = lower value 1.01 | locus YAL030W, strain snc1, stronger effect = lower value 0.994 | locus YBL061C, strain skt5, stronger effect = lower value 0.99 | locus YBR009C, strain hhf1, stronger effect = lower value 0.988 | locus YBR021W, strain FUR4, stronger effect = lower value 1.02 | locus YBR023C, strain chs3, stronger effect = lower value 0.996 | locus YBR171W, strain sec66, stronger effect = lower value 1 | locus YBR229C, strain ROT2, stronger effect = lower value 1.01 | locus YBR231C, strain swc5, stronger effect = lower value 0.977 | locus YBR279W, strain paf1, stronger effect = lower value 0.99 | locus YCL011C, strain gbp2, stronger effect = lower value 1 | locus YCL016C, strain dcc1, stronger effect = lower value 0.989 | locus YCL029C, strain bik1, stronger effect = lower value 1.01 | locus YCL061C, strain MRC1, stronger effect = lower value 1 | locus YCL069W, strain vba3, stronger effect = lower value 1 | locus YCR088W, strain abp1, stronger effect = lower value 1.01 | locus YDL005C, strain med2, stronger effect = lower value 1 | locus YDL035C, strain GPR1, stronger effect = lower value 1.01 | locus YDL040C, strain nat1, stronger effect = lower value 0.995 | locus YDL074C, strain BRE1, stronger effect = lower value 0.94 | locus YDL101C, strain DUN1, stronger effect = lower value 1 | locus YDL134C, strain PPH21, stronger effect = lower value 0.997 | locus YDL185W, strain tfp1, stronger effect = lower value 1.01 | locus YDL192W, strain arf1, stronger effect = lower value 1 | locus YDR001C, strain nth1, stronger effect = lower value 1.01 | locus YDR069C, strain doa4, stronger effect = lower value 0.989 | locus YDR101C, strain arx1, stronger effect = lower value 1.01 | locus YDR137W, strain rgp1, stronger effect = lower value 1.04 | locus YDR159W, strain sac3, stronger effect = lower value 0.97 | locus YDR162C, strain NBP2, stronger effect = lower value 0.985 | locus YDR195W, strain ref2 0.977 | locus YDR297W, strain sur2, stronger effect = lower value 0.995 | locus YDR318W, strain mcm21, stronger effect = lower value 0.988 | locus YDR334W, strain swr1, stronger effect = lower value 0.996 | locus YDR335W, strain msn5, stronger effect = lower value 1.01 | locus YDR388W, stronger effect = lower value 0.996 | locus YDR392W, strain spt3, stronger effect = lower value 0.911 | locus YDR502C, strain sam2, stronger effect = lower value 1 | locus YEL003W, strain gim4, stronger effect = lower value 1.02 | locus YEL037C, strain rad23, stronger effect = lower value 0.999 | locus YEL061C, strain CIN8 (second series), stronger effect = lower value 1 | locus YEL061C, strain CIN8, stronger effect = lower value 1.03 | locus YER015W, strain faa2, stronger effect = lower value 0.988 | locus YER016W, strain bim1, stronger effect = lower value 1 | locus YER110C, stronger effect = lower value 0.989 | locus YER111C, strain swi4, stronger effect = lower value 1.01 | locus YER155C, strain BEM2 (second series), stronger effect = lower value 0.962 | locus YER155C, strain BEM2, stronger effect = lower value 0.992 | locus YER167W, strain BCK2, stronger effect = lower value 1 | locus YFR010W, strain ubp6, stronger effect = lower value 1.01 | locus YGL078C, strain dbp3, stronger effect = lower value 1.01 | locus YGL086W, strain mad1, stronger effect = lower value 1 | locus YGL167C, strain pmr1, stronger effect = lower value 0.994 | locus YGL173C, strain kem1, stronger effect = lower value 0.997 | locus YGL227W, strain vid30, stronger effect = lower value 1 | locus YGL240W, strain doc1, stronger effect = lower value 0.96 | locus YGL248W, strain PDE1, stronger effect = lower value 0.998 | locus YGL253W, strain hxk2, stronger effect = lower value 1.01 | locus YGR078C, strain PAC10, stronger effect = lower value 0.996 | locus YGR135W, strain pre9, stronger effect = lower value 0.99 | locus YGR252W, strain gcn5, stronger effect = lower value 0.978 | locus YHR013C, strain ard1, stronger effect = lower value 0.966 | locus YHR027C, strain rpn1, stronger effect = lower value 1 | locus YHR030C, strain SLT2, stronger effect = lower value 1.01 and 0.859 | locus YHR079C, strain IRE1 (second series), stronger effect = lower value 0.992 | locus YHR094C, strain hxt1, stronger effect = lower value 0.999 | locus YHR129C, strain ARP1, stronger effect = lower value 0.995 | locus YHR142W, strain chs7, stronger effect = lower value 1.02 | locus YHR200W, strain rpn10, stronger effect = lower value 0.991 | locus YIL066C, strain RNR3, stronger effect = lower value 0.986 | locus YIL073C, strain SPO22, stronger effect = lower value 1.02 | locus YIL125W, strain kgd1, stronger effect = lower value 0.994 | locus YIR030C, strain dcg1, stronger effect = lower value 1 | locus YJL092W, strain hpr5, stronger effect = lower value 1.01 | locus YJL095W, strain BCK1 (second series), stronger effect = lower value 0.992 | locus YJL115W, strain asf1, stronger effect = lower value 1 | locus YJL129C, strain trk1, stronger effect = lower value 0.976 | locus YJL134W, strain LCB3, stronger effect = lower value 0.99 | locus YJL154C, strain vps35, stronger effect = lower value 1 | locus YJL164C, strain tpk1, stronger effect = lower value 0.99 | locus YJL166W, strain qcr8, stronger effect = lower value 0.992 | locus YJL168C, strain set2, stronger effect = lower value 0.977 | locus YJL187C, strain SWE1 (second series), stronger effect = lower value 1 | locus YJL187C, strain SWE1, stronger effect = lower value 1.02
